Data from the supplement of paper PMC7156485.

Tests used:
Settings in all cases: concentration: 10 µM; 24 h
[1] = tested on: HCC1569; assay: cell number relative to DMSO (% of DMSO); higher = more cells (less growth inhibition / toxicity)
Summary of the method: (§1)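 Treatment: HCC1569 and TDF cells, 800 per well in 384-well plates with RPMI and 10% FBS, were given compounds at 10 µM for 24 h at 37 °C, in triplicate. Readout: after 3.7% formaldehyde fixation, cells were stained with a rabbit anti-H1.0 antibody, an AlexaFluor 647 secondary and DAPI. Reported values are H1.0 nuclear intensity or cell number as percent of the plate control, taken as the median of replicates, with positional smoothing for HCC1569.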

[2] = tested on: TDF; assay: as above
Summary of the method: as §1

[3] = tested on: TDF; assay: H1.0 immunofluorescence intensity relative to DMSO (% of DMSO); higher = stronger H1.0 induction, active = 120 or more
Summary of the method: as §1

[4] = tested on: HCC1569; assay: H1.0 immunofluorescence intensity relative to DMSO (% of DMSO); higher = stronger H1.0 induction, active = 140 or more
Summary of the method: as §1
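Throughout, for H1.0 immunofluorescence intensity relative to DMSO: TDF is a line of transformed human dermal fibroblasts of mesenchymal origin.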
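Throughout, for cell number relative to DMSO: TDF denotes transformed human dermal fibroblasts of mesenchymal origin.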

Row | Structure (SMILES) | cell number [1] | cell number [2] | H1.0 immunofluorescence intensity [3] | H1.0 immunofluorescence intensity [4]
1 | O=C(Oc1ccc([N+](=O)[O-])cc1)N1CCN(Cc2cccc(Oc3ccccc3)c2)CC1 [4-nitrophenyl 4-(3-phenoxybenzyl)-1-piperazinecarboxylate] | 97.4 | 104 | 101 (inactive) | 105 (inactive)
2 | CC(N)Cc1c[nH]c2ccc(O)cc12.O=C(O)C=CC(=O)O (stereo not drawn) [alpha-Methyl-5-hydroxytryptamine maleate] | 99.8 | 104 | 90.3 (inactive) | 87.9 (inactive)
3 | CC1(C(=O)O)CCCC2(C)c3cc(O)ccc3CCC12 (configuration not stated) [Podocarpic acid] | 100 | 102 | 101 (inactive) | 85.3 (inactive)
4 | CC1OC(=O)C2CC3CCCCC3C(C=CC3CCCC(C)N3C)C12 (single isomer, unassigned; (+)) [(+)-Himbacine] | 102 | 112 | 91 (inactive) | 109 (inactive)
5 | CCCCCC=CCC=CCC=CCC=CCCCC(=O)NCCO [Anandamide (20:4, n-6)] | 103 | 94.1 | 99.2 (inactive) | 96.7 (inactive)
6 | C[N+](C)(C)CC#CCN1CCCC1=O.[I-] [Oxotremorine methiodide] | 106 | 97 | 100 (inactive) | 98.8 (inactive)
7 | COc1ccc2c(c[n+](C)c3c4cc5c(cc4ccc23)OCO5)c1OC.[Cl-] [Chelerythrine] | 114 | 17.4 | 139 (active) | 96.2 (inactive)
8 | Cc1nc(-c2ccc(-c3ccc(C(=O)N4CCc5cc6c(cc54)C4(CCN(C)CC4)CO6)cc3)c(C)c2)no1.Cl | 70.1 | 94.7 | 114 (inactive) | 150 (active)
9 | CNC(=O)Oc1ccc2c(c1)C1(C)CCN(C)C1N2C (single isomer, unassigned; (-)) [(-)-Physostigmine] | 98.8 | 118 | 96.7 (inactive) | 94.3 (inactive)
10 | Cl.FC(F)(F)c1cccc(C2=CCN(CCc3ccc4ccccc4c3)CC2)c1 | 109 | 96.7 | 96.3 (inactive) | 100 (inactive)
11 | CC(N)C(=O)OC(C)(C)Cc1ccc(Cl)cc1.Cl (configuration not stated) [Alaproclate hydrochloride] | 102 | 111 | 88.2 (inactive) | 88.6 (inactive)
12 | CCC=CCC(C=CC=CCC=CCC=CCCCC(=O)O)OO (configuration not stated) | 101 | 92.8 | 92.7 (inactive) | 102 (inactive)
13 | CS(=N)(=O)CCC(N)C(=O)O [L-Methionine sulfoximine] | 103 | 94 | 92.5 (inactive) | 98.4 (inactive)
14 | COc1cc(C(=O)OC2CC3CCC(C2)N3C)ccc1O (configuration not stated) [Fillalbin] | 101 | 93.9 | 98.2 (inactive) | 94.5 (inactive)
15 | CC(=O)NCCc1c[nH]c2ccccc12 [N-Acetyltryptamine] | 101 | 97.5 | 104 (inactive) | 94.1 (inactive)
16 | OCC1CCCN2CCCCC12 (configuration not stated) [Lupinine] | 109 | 104 | 96.3 (inactive) | 84.3 (inactive)
17 | O=C(O)C=CC(=O)O.O=C(O)C=CC(=O)O.c1ccc2nc(N3CCNCC3)ccc2c1 [Quipazine dimaleate] | 97.5 | 103 | 90 (inactive) | 112 (inactive)
18 | CC=C1CC(C)C(O)(CO)C(=O)OCC2=CCN3CCC(OC1=O)C23 (configuration not stated) [Retrorsine] | 101 | 115 | 93.8 (inactive) | 90.4 (inactive)
19 | COc1ccc2c(c1OC)C(=O)OC2C1c2cc3c(cc2CCN1C)OCO3 (single isomer, unassigned; (+)) [(+)-Hydrastine] | 98.7 | 104 | 96.4 (inactive) | 89.2 (inactive)
20 | O=C(O)C1CCN1 [L-azetidine-2-carboxylic acid] | 100 | 103 | 92.3 (inactive) | 92 (inactive)
21 | C[N+](C)(C)CCCCCCCCCC[N+](C)(C)C [Decamethonium] | 105 | 118 | 91 (inactive) | 102 (inactive)
22 | CC1CCC2N(C1)CC1C3CC4C(CC(=O)C5CC(O)CCC54C)C3CCC1C2(C)O (configuration not stated) [Imperialine] | 102 | 88.5 | 97.1 (inactive) | 92.1 (inactive)
23 | C[N+](C)(C)CC#CCOC(=O)Nc1cccc(Cl)c1.[Cl-] | 103 | 99.2 | 94.4 (inactive) | 87.7 (inactive)
